The text below walks through data of PubChem BioAssay (NCI).

Compounds without any hit were thinned out: in the full panel of roughly 83,000, 20% have a hit.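 Values shown are percent growth following 48 h exposure of cells in 96-well plates to a single concentration of compound; below 10 was considered active.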 A number with no mark means an inactive call. Calls of active or inactive are those of the source.

One assay deals with UACC-62 melanoma. The experiment in a line: NCI-60 one-dose screen, 48 h (100 = growth as untreated, 0 = no growth, -100 = all killed). Particulars: 10 µM unless noted.
With `C=C1CC[C@@H]2[C@]3(C)COC(c4ccccc4)O[C@@H]3CC[C@@]2(C)[C@@H]1C/C=C1/C(=O)OC[C@H]1O` (some centres not stated), the growth is 85.7%.

For `Nc1nc(-c2cccc([N+](=O)[O-])c2)c(N=Nc2cccc([N+](=O)[O-])c2)s1`, the growth is 54.7%.

In the case of `Nc1cc(F)ccc1NC(=O)c1ccc(NC(=O)C/C=C/c2cccnc2)cc1`, the growth was 42.1%.

As for `CCc1nn2c(C)cc(C)nc2c1Cc1ccc(/C=C/CN2CCN(CCOCCOCCN3CCN(C/C=C/c4ccc(Cc5c(CC)nn6c(C)cc(C)nc56)cc4)CC3)CC2)cc1`, the growth is -86.4% (active).

For `COc1ccc(NC(=O)CSc2nnc(-c3ccc4nc(-c5ccccc5)[nH]c4c3)o2)cc1`, the growth was 95%.

On to `COc1ccc(N2C(=O)c3cc(Cl)ccc3NC2SCc2ccccc2)cc1` (configuration not stated), for which the growth was 70.3%.

In the case of `O=C(CSc1nc2ccccc2c(=O)n1-c1ccccc1)Nc1ccc(-c2nc3ccc([N+](=O)[O-])cc3[nH]2)cc1`, the growth was 51.9%.

In the case of `O=C(NCCn1ccnc1)c1ccc(-c2nc3ccc4[nH]ncc4c3c3c2CCCC3)cc1`, the growth was 28.8%.

On to `CCCC(=O)NC(c1cccnc1)c1cc(C(C)(C)C)c2cccnc2c1O` (configuration not stated), for which the growth is 7.53% (active).

The next assay relates to LOX IMVI melanoma. Described as above. As to conditions: 10 µM unless noted.
Regarding `Cc1ccc(NC(=O)c2ccc(CN3CCN(C)CC3)cc2)cc1Oc1ccc(-c2[nH]nc3ncnc(N)c23)cc1`, the growth was 66.7%.

In the case of `CCCn1cnc2c(c1=N)C(c1ccc(Cl)cc1)c1sc3c(C)cccc3c1O2` (configuration not stated), the growth is 19.6%.

With `C=C(C=O)[C@@H]1CC[C@]2(C)[C@H](CC=C3[C@H]4[C@@H](C)[C@H](C)CC[C@]4(C(=O)OC)CC[C@]32C)[C@@]1(C)CCC#N`, the growth is -86.1% (active).

As for `NC(N)=Nc1ccc(Oc2cccc(NC(N)=Nc3ccc(I)cc3F)c2)cn1`, the growth was 12.8%.

Regarding `Cc1occc1-c1nc2s/c(=C/c3ccc(-c4cc(C(F)(F)F)ccc4Cl)o3)c(=O)n2n1`, the growth is 101%.

With `C[C@H]1c2[nH]c3ccccc3c2C[C@H]2C(=O)N(CCCCCCC(=O)NO)CC(=O)N21`, the growth was -8.74% (active).

For `COc1ccc(-c2cc(-c3ccc(Cl)cc3)c(C#N)c(=O)n2Cc2ccc(C(=O)O)cc2)cc1`, the growth is 75.7%.

For the compound `O=C1[C@H]2Cc3c([nH]c4ccccc34)[C@@H](c3ccc(Cl)cc3)N2C(=O)CN1C1CCN(Cc2ccccc2)CC1`, the growth is 17.4%.

On to `COc1cc(-c2nn(C(C)(C)C)cc2-c2ccnc(NCCCNS(=O)(=O)c3ccc(C)cc3)n2)ccc1Cl`, for which the growth is 72.7%.

Turning to `CCCCNNC(=O)c1ccc(-c2cccc(F)c2F)cc1`, the growth is 21.8%.

On to `CC1(C)CC[C@]2(C(=O)N3CCOCC3)CC[C@]3(C)C(=CC[C@@H]4[C@@]5(C)C/C(=C/c6ccccn6)C(=O)C(C)(C)[C@@H]5CC[C@]43C)[C@@H]2C1`, for which the growth is 55.9%.

As to `O=S(=O)(NCCNc1nccc(-n2cnc3ccccc32)n1)c1ccc(Br)cc1`, the growth was 99.1%.

Take `CC1(C)CC[C@]23CC[C@]4(C)[C@H](CC[C@@H]5[C@@]6(C)CCCN(CO)C(C)(C)[C@@H]6CC[C@]54C)[C@H]2[C@H]1OC3`: the growth is -80.9% (active).

Turning to `O=C1[C@H]2Cc3c([nH]c4ccccc34)[C@@H](c3ccc(Br)cc3)N2C(=O)CN1C1CCN(CC2CCCCC2)CC1`, the growth is -87.1% (active).

Turning to `COc1ccc([C@H]2c3[nH]c4ccccc4c3C[C@H]3C(=O)N(C4CCN(Cc5c(Cl)cccc5Cl)CC4)CC(=O)N23)c(OC)c1`, the growth was 98.6%.

For `NS(=O)(=O)c1ccc(Nc2nc(Nc3ccccc3)nc3nnc(SCC(=O)NC4CCCCC4)n23)cc1`, the growth was 101%.

`O=C(NNc1nc2cc(F)ccc2n2c(CN3CCC(O)C3)ccc12)c1cnccn1` (configuration not stated): the growth was -0.788% (active).

On to `CCN(CC)c1cn(-c2ccc(S(N)(=O)=O)cc2)nn1`, for which the growth was 106%.

In the case of `O=[N+]([O-])c1cc(/C=N/Nc2nc(N/N=C/c3ccc(Cl)c([N+](=O)[O-])c3)nc(N3CCCCC3)n2)ccc1Cl`, the growth was 66%.

In the case of `CC(=O)Nc1cccc(Nc2nc(N[C@@H](C)c3ccccc3)c3ccccc3n2)c1`, the growth is -70.2% (active).

For the compound `COc1ccc(COc2ccc(/C=C3\C(=O)Nc4ccccc43)cc2OC)cc1`, the growth was 96.6%.

On to `CCNC(=O)Oc1ccc(/C(=C(/C)c2ccccc2)c2ccc(OCCN3CCCCCC3)cc2)cc1`, for which the growth is -14.8% (active).

For `COc1cc(/C=N/NC(=O)c2cn(C3CC3)c3c(OC)c(N4CC5CCCNC5C4)c(F)cc3c2=O)ccc1O` (configuration not stated), the growth was -83.5% (active).
